Assay outcomes: PubChem BioAssay, National Center for Advancing Translational Sciences (NCATS)
SARS PLpro yeast: inhibitors of SARS-CoV papain-like protease in yeast; Potency, µM (series often up to 32.9 µM), most hits filed as activators; S. cerevisiae expressing SARS-CoV PLpro, growth rescue; hit rate 0.19% among 330,000; calls by dose curve; note: nearly all actives have a fitted effect of over 55% in size
AMA1 RON2 block: inhibitors of Plasmodium falciparum AMA1-RON2 interaction; AlphaScreen AMA1-biotinylated RON2 peptide binding; Potency, µM (doses to about 58.2 µM), hits mostly inhibitors; hit rate 0.2% among 360,000; AID 720542; note: nearly all actives have a fitted effect of over 45% in size
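AMA1 (3D7) with his tag at 25 nM final met compounds first, then biotinylated RON2 peptide at 25 nM; detection used donor plus acceptor beads, 10 µg/mL apiece, read by AlphaScreen after 30 min at room temperature.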
Pf growth 48h: P. falciparum growth inhibition at 48 hours (one generation); P. falciparum luciferase growth in erythrocytes, 48 h; Potency, µM (titrated, usually from 28.7 µM), usual class: inhibitors; hit rate 5.9% among 310,000; AID 504832
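Luminescence readout; reporter = integrated firefly luciferase in P. falciparum. RBC culture at 2% hematocrit, 0.1% parasitemia final, 37 C/5% CO2; decreased signal taken as growth inhibition.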
Pf growth 96h: inhibits malaria parasite growth, 96 h. P. falciparum luciferase reporter growth, 96 h. Potency, µM (top dose mostly 28.7 µM), hits mostly inhibitors. hit rate 6.9% among 320,000
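Plates of compound plus infected erythrocytes (2% hematocrit, 0.05% parasitemia final) incubate 96 hours, 37 C, 5% CO2. Detection reagent added; reduced luminescence from the parasites' luciferase reporter flags inhibition.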
Cycloheximide cs: counter-screen for Shiga toxin inhibitors: cycloheximide protein synthesis inhibition | cell reporter, cycloheximide protein synthesis inhibition counterscreen | max response, % | hit rate 12% among 300,000; in the data active = max response mostly above about 13%, no sharp cut-off; inactive = mostly below about 14%; note: read at 38.3 µM for the half of the compounds with a filed dose
Shiga toxin inh: Shiga toxin inhibition. Vero cells, Shiga toxin protein synthesis inhibition reporter. hit rate 9.2% among 290,000. inhibition, % at 38.7 µM. AID 2315; in the data active = inhibition mostly above about 28%, no sharp cut-off; inactive = mostly below about 43%
Hits are given with their value; i = inactive; ? = inconclusive; nt = no result given; [ ] = dose if it differs, or a comment. Compounds with a hit are over-represented: about 19% of the library has one in this group of screens. Unless noted, calls come from the whole dose curve; as a rule, active = well fitted curve in the direction sought with a large enough effect; inconclusive = small, poorly fitted or top-dose-only effect, or another doubt; inactive = no such curve, though single readings can be large; an effect the other way counts as inactive or inconclusive.

SMILES	SARS PLpro yeast	AMA1 RON2 block	Pf growth 48h	Pf growth 96h	Cycloheximide cs	Shiga toxin inh
CN1C(=O)C(c2nnc(Nc3cccc4ccccc34)s2)C2CC1(C)Oc1ccccc12 (stereo not given)	i	i	?	4.65µM	i	i
COc1ccc(NC(=O)c2cccc(S(=O)(=O)NCc3ccccc3)c2)cc1S(N)(=O)=O	i	i	?	i	nt	nt
C[C@@H]1CN([C@H](C)CO)C(=O)CCCn2nncc2CO[C@@H]1CN(C)S(=O)(=O)c1ccc2c(c1)OCCCO2	nt	i	nt	nt	nt	nt
O=c1[nH]n(-c2ncnc3c2cnn3-c2ccccc2)c(=O)c2ccccc12	i	i	i	i	i	i
COc1ccc(Cc2nnc(NC(=O)Nc3ccc(C)cc3)s2)cc1OC	i	?	i[0.00184 µM]	i	15.3	43.0
CN(C)c1ccc(/C=C/C(=O)c2ccc(O)cc2)cc1	nt	i	nt	nt	nt	nt
Cc1cc(C)n(S(=O)(=O)c2cc(Cl)ccc2Cl)n1	i	i	10.4µM	i	i	i
CCOC(=O)N(C)S(=O)(=O)c1ccccc1[N+](=O)[O-]	i	i	i	i	i	i
C=CCn1c(=O)c2c(nc(Br)n2Cc2ccccc2Cl)n(C)c1=O	i	i	?	12µM	i	i
CCCc1nnc2n1N=C(c1ccc(OC)c(OC)c1)CS2	i	i	i	?	i	i
CCOC(=O)c1c(NC(=O)CSc2nnc(C)s2)sc2c1CCC(C)C2 (stereo not given)	i	i	12µM	i	i	i
O=C(/C=C/c1ccccc1[N+](=O)[O-])N1CCCCC1	i	i	i	i[5.75 µM]	i	66
CC(C)OP(=O)(OC(C)C)C1(NS(=O)(=O)c2ccc(Cl)cc2)C=C(Cl)C(=O)C(Cl)=C1	i	i	?	?	i	i
CCOC(=O)Cn1ncc2c3ccccc3n(CC(=O)OCC)c2c1=O	i	i	nt	i	i	i
Cc1ccc(C(=O)/C=C/Nc2ccc([N+](=O)[O-])cc2Br)cc1	i	i	i	i	67	77
Cc1cccc(NC(=O)c2ccc([N+](=O)[O-])o2)c1C	i	i	i	i	i	i
CCCCN1C(=O)C(CC(=O)NCCCN(C)C)CC(C(=O)N2CCOCC2)=C1C (stereo not given)	nt	i	nt	nt	nt	nt
O=C(NC1CCCC1)c1csc2c1CCCC2	i	i	i	i	i	i
O=C(Nc1ncccn1)c1ccc([N+](=O)[O-])o1	i	i	8.3µM	i	52	64
O=C(O)c1ccc(-c2ccc(-c3ccccc3)cc2)o1	nt	nt	nt	nt	i	i
O=C(CN1CCN(c2ccccc2F)CC1)N1N=CCC1c1ccccc1 (stereo not given)	i	i	i	i	i	i
CCOc1ccc2c(c1)C(c1ccc(C)o1)=NNC(c1ccncc1)=N2	i	i	1.5µM	i	i	i
Cc1cc(O)c(-c2cc(C(=O)Nc3sc4c(c3C(=O)NCc3ccco3)CCC4)[nH]n2)cc1C	i	i	1.2µM	1.9µM	i	i
COC(=O)C1C=CC(OC2OC(COC(C)=O)C(OC(C)=O)C(OC(C)=O)C2OC(C)=O)n2c(=O)n(-c3ccccc3)c(=O)n21 (stereo not given)	nt	i	nt	nt	nt	nt
Cc1cccc(Nc2ncnc3c2cnn3C)c1	i	i	i	i	i	i
SMILES	SARS PLpro yeast	AMA1 RON2 block	Pf growth 48h	Pf growth 96h	Cycloheximide cs	Shiga toxin inh
Cn1c(N2CCCCC2)nc2c1c(=O)[nH]c(=O)n2C	i	i	i	10µM	i	i
CCOC(=O)[C@@H]1[C@H]2COc3ccc(Br)cc3[C@@H]2N2C(=O)N(c3ccc(Br)cc3)C(=O)[C@@]12C	i	i	nt	nt	nt	nt
CC(=O)n1nc(-c2ccc(Cl)cc2)nc1NCc1ccco1	i	i	nt	i	31	50
CO/C=C\C=C/c1nnn(-c2ccc(Cl)cc2)n1	i	?	i	i	41.3	70.4
CCOc1cccc2sc(=NC(=O)c3ccco3)n(CC(=O)OC)c12	i	i	?	i	37	68
CCOc1ccc(C2=Nc3ccc(Br)cc3C(c3ccc(N4CCOCC4)cc3)=NN2)cc1	i	i	10µM	?	44	56
Cc1cc(NS(=O)(=O)c2ccc(Nc3nc(-c4ccc(O)cc4)cs3)cc2)no1	i	i[2.32 µM]	i	i	i	i
Fc1cc2[nH]c(=S)[nH]c2c(Br)c1N1CCSCC1	i	i	i	?	9.2	i
CCOC(=O)[C@@H]1[C@H]2COc3ccc(Br)cc3[C@@H]2N2C(=O)N(c3ccc(Cl)cc3)C(=O)[C@]12C	nt	i	nt	nt	nt	nt
O=C(O)c1cc(-c2ccc(/C=C3/SC(=S)N(Cc4ccccc4)C3=O)o2)ccc1Cl	i	i	i	i	29	63
Cc1ccc(Nc2nc(/N=C/N(C)C)n[nH]2)cc1C	i	i	i	i	51	86
CCOc1cc(C2C(C(=O)O)c3cc(OCC)c(OCC)cc3C(=O)N2C)ccc1O (stereo not given)	i	i	i	12µM	i	i
O=C(NCCN1CCC(n2c(=O)[nH]c3ccccc32)CC1)N1c2ccccc2Sc2ccccc21	nt	i	nt	nt	nt	nt
C/C(=N/NC(=O)c1nnn(-c2nonc2N)c1-c1ccccc1)c1ccc2c(c1)OCO2	i	i	i	i	i	i
CCC1Nc2ccccc2-c2nnc(SC)nc2O1 (stereo not given)	i	i	nt	nt	i	i
CCN1/C(=C/C(=O)c2ccco2)Sc2ccccc21	i	i	i	i	24	i
CCCCCC(C)NC(=O)c1cc(S(=O)(=O)N2CCCCC2)ccc1N1CCOCC1 (stereo not given)	i	i	13µM	?	nt	nt
Cn1c(=O)n(C)c2cc(N3CCOCC3)c(NC(=O)c3ccc(F)cc3)cc21	i	i	?	9.3µM	i	i
CCCNc1nc2c(c(=O)n(C)c(=O)n2C)n1CCCc1ccccc1	i	i	?	1.5µM	i	i
O=C(Nc1ccc2c(c1)OCCO2)c1cncc(Br)c1	i	i	i	i	23.4	i
COc1ccc(CCNC(=O)CN(c2ccccc2OC)S(=O)(=O)c2ccc(C)cc2)cc1	i	i	4.15µM	i	i	i
COCCNC(=S)N1CCN(Cc2cccc(OC)c2)CC1	i	i	i	?	i	i
COc1cccc(C2CCCN2Cc2nc(-c3sccc3C)oc2C)c1 (stereo not given)	i	i	?	i	i	i
CCOC(=O)c1c(-c2ccc(C)o2)csc1NC(=O)COC(=O)c1ccc(NC(N)=O)cc1	i	i	8.3µM	nt	i	i
O=C(CN1CCN(c2cccc(C(F)(F)F)c2)CC1)N(C1CCCC1)C1CCS(=O)(=O)C1 (stereo not given)	i	i[11.6 µM]	15µM	8.3µM	nt	nt
SMILES	SARS PLpro yeast	AMA1 RON2 block	Pf growth 48h	Pf growth 96h	Cycloheximide cs	Shiga toxin inh
CCOC(=O)N1CCC(NC(=O)c2cccc3c2C(=O)N(c2ccc(OC)cc2)C3)CC1	i	i	nt	?	i	i
CC(C)(C)c1ccc(C(=O)C2CCCN(Cc3ccon3)C2)cc1 (stereo not given)	i	i	i	?	22	33
COC(C[C@H]1O[C@@H]1C(=O)[C@H](C)OCc1ccccc1)OC	nt	i	nt	nt	nt	nt
COc1cc(CN2CCNC(=O)C2CC(=O)N2CCc3ccccc3C2)cc(OC)c1 (stereo not given)	i	i	i	i	i	i
CC(C(=O)NCCCc1ccccc1)c1ccc([N+](=O)[O-])cc1 (stereo not given)	i	i	?	i	i	i
COc1ccc(Cc2c(-c3ccc(F)cc3)nc3cc(C)c(Br)c(C)n23)c(C)c1	nt	i	nt	nt	nt	nt
Cc1ccc(NC(=O)c2nc[nH]c2C(=O)NCCCNC(=O)c2[nH]cnc2C(=O)Nc2ccc(C)cc2)cc1	i	i	nt	nt	nt	nt
O=C1/C(=C\c2cc3c(cc2Cl)OCO3)N2CCC1CC2	i	i	i	5.86µM	i	i
O=C(CCS(=O)(=O)c1ccccc1)NC1CCCCC1	i	i	i	?	59	90
COc1cccc(NC(=O)c2ccc3c(c2)N(C)CCS3)c1	i	i	i	7.4µM	33	29
